This is an account of results in the supplement of paper PMC12808144.

Counter-ions that a name gives are not always drawn.

The experiment deals with Mel-DCC-11-R. The experiment is described as follows: cell viability relative to DMSO control (fraction of DMSO control); higher = less cytotoxic, active = 0.8 or less. As to conditions: 1 µM; 120 h; vemurafenib co-treatment 0 µM. The essentials: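 Three cell types were screened against 315 approved anti-cancer drugs from TargetMol, acoustically pre-spotted in 384-well plates at 1 µM in duplicate over 120 h: NHEM-hTERT immortalized melanocytes (2500/well), patient-derived Mel-DCC-11 and its resistant subline Mel-DCC-11-R (both 1500/well), all in 40 µl per well. The subline was tested alone and with 8 µM of its selecting drug. Viability, measured by luminescence, was normalised to vehicle controls and averaged across duplicates, with ATPlite 1step as the readout.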
Take `C#CCC(Cc1cnc2nc(N)nc(N)c2n1)c1ccc(C(=O)N[C@@H](CCC(=O)O)C(=O)O)cc1` (stereo partly specified) [Pralatrexate]: the cell viability was 0.982 (inactive).
For the compound `CC1(COc2ccc3c(c2)ncn3-c2ccc3cccc(N4CCC(N)CC4)c3n2)COC1` [Crenolanib], the cell viability is 1.26 (inactive).
As to `CC(=O)O[C@H]1C(=O)[C@]2(C)[C@@H](O)C[C@H]3OC[C@@]3(OC(C)=O)[C@@H]2[C@@H](OC(=O)c2ccccc2)[C@]2(O)C[C@H](OC(=O)[C@H](O)[C@@H](NC(=O)c3ccccc3)c3ccccc3)C(C)=C1C2(C)C` [Paclitaxel], the cell viability is 1.06 (inactive).
Consider `CC(O)(P(=O)([O-])O)P(=O)([O-])O.[Na+].[Na+]` [Sodium etidronate], for which the cell viability was 0.787 (active).
As to `Nc1nc2[nH]nnc2c(=O)[nH]1` [8-Azaguanine], the cell viability was 1.42 (inactive).
The result for `N.N.O=C([O-])C[O-].[Pt+2]` [Nedaplatin] reads 1 (inactive).
For `O=C(/C=C/c1cccc(S(=O)(=O)Nc2ccccc2)c1)NO` [Belinostat], the cell viability is 0.839 (inactive).
As for `CN(C)C/C=C/C(=O)Nc1cc2c(Nc3ccc(F)c(Cl)c3)ncnc2cc1O[C@H]1CCOC1` [Afatinib], the cell viability was 1.09 (inactive).
For `C=C[C@H]1[C@@H](O[C@@H]2O[C@H](CO)[C@@H](O)[C@H](O)[C@H]2O)OC=C2C(=O)OCC[C@]21O` [Swertiamarin], the cell viability is 0.976 (inactive).
For `Cc1ccc(NC(=O)C2(c3ccc4c(c3)OC(F)(F)O4)CC2)nc1-c1cccc(C(=O)O)c1` [Lumacaftor] the value was 0.946 (inactive); for `Nc1[nH]c(=O)ncc1F` [Fluorocytosine], 0.936 (inactive).
With `O=c1c(-c2ccc(O)cc2)coc2cc(O)cc(O)c12` [Genistein], the cell viability is 0.984 (inactive).
In the case of `COc1ccc2cc1Oc1ccc(cc1)C[C@H]1c3cc(c(OC)cc3CCN1C)Oc1c(OC)c(OC)cc3c1[C@H](C2)N(C)CC3` [Tetrandrine], the cell viability is 0.886 (inactive).
For `COc1ccc(/C=C\c2cc(OC)c(OC)c(OC)c2)cc1OP(=O)([O-])[O-].[Na+].[Na+]` [Fosbretabulin Disodium], the cell viability was 0.57 (active).
As for `COC(=O)/C=C/C(=O)OC` [Dimethyl fumarate], the cell viability is 1.06 (inactive).
Turning to `N#Cc1ccc(C(c2ccc(C#N)cc2)n2cncn2)cc1` [Letrozole], the cell viability is 1.08 (inactive).
Turning to `O=c1cc(O)c(Cl)c[nH]1` [Gimeracil], the cell viability was 0.944 (inactive).
Turning to `COC(=O)[C@]12CCC(C)(C)C[C@H]1[C@H]1C(=O)C=C3[C@@]4(C)C=C(C#N)C(=O)C(C)(C)[C@@H]4CC[C@@]3(C)[C@]1(C)CC2` [Bardoxolone Methyl], the cell viability was 0.833 (inactive).
For the compound `Clc1ccc(C(c2ccccc2Cl)C(Cl)Cl)cc1` (stereo unspecified) [Mitotan], the cell viability is 1 (inactive).
For `CCOc1cc2ncc(C#N)c(Nc3ccc(OCc4ccccn4)c(Cl)c3)c2cc1NC(=O)/C=C/CN(C)C` [Neratinib], the cell viability is 1.31 (inactive).
The result for `O=C1CCC(N2C(=O)c3ccccc3C2=O)C(=O)N1` (stereo unspecified) [Thalidomide] reads 0.897 (inactive); that for `CN(C)CCOc1ccc(/C(=C(/CCCl)c2ccccc2)c2ccccc2)cc1` [Toremifene], 0.887 (inactive); that for `CC(C)NCC(O)COc1cccc2ccccc12.Cl` (stereo unspecified) [Propranolol hydrochloride], 0.858 (inactive).
`O=c1cc[nH]c(=O)[nH]1` [Uracil]: the cell viability was 0.875 (inactive).
For `COc1ccc(C(Cl)=C(c2ccc(OC)cc2)c2ccc(OC)cc2)cc1` [Chlorotrianisene] the value was 0.86 (inactive).
For the compound `CC(=O)O[C@]1(C(C)=O)CC[C@H]2[C@@H]3C=C(C)C4=CC(=O)CC[C@]4(C)[C@H]3CC[C@@]21C` [Megestrol acetate], the cell viability is 1.13 (inactive).
With `COc1c2occc2cc2ccc(=O)oc12` [8-Methoxypsoralen], the cell viability is 1.05 (inactive).
In the case of `CC/C(=C(\c1ccccc1)c1ccc(OCCN(C)C)cc1)c1ccccc1.O=C(O)CC(O)(CC(=O)O)C(=O)O` [Tamoxifen Z-isomer citrate], the cell viability is 0.873 (inactive).
For `CC1=C(CC(=O)O)c2cc(F)ccc2/C1=C\c1ccc(S(C)=O)cc1` (stereo unspecified) [Sulindac] the value was 0.986 (inactive); for `Oc1ccc(/C=C/c2cc(O)cc(O)c2)cc1` [Resveratrol], 0.914 (inactive).
Turning to `COc1cc([C@@H]2c3cc4c(cc3[C@@H](O[C@@H]3O[C@@H]5CO[C@@H](C)O[C@H]5[C@H](O)[C@H]3O)C3COC(=O)C32)OCO4)cc(OC)c1O` (stereo partly specified) [Etoposide], the cell viability was 1.26 (inactive).
